Screen size: about 2,200 compounds; about 480 (22%) were called active. The rule behind the calls is not given here. The list is a sample of the results. Measured potencies and affinities stand elsewhere.

The nature of this assay: S. Typhimurium GFP fluorescence dose response in modified counterscreen for PhoP regulon inhibitor project (AID 1981). As to conditions: 4 h; series mostly up to 150 µM. (A counterscreen serves to expose hits that act by an unwanted route or on another target.)
For `COc1cccc(/C=N/n2c(C)nc3ccccc32)c1OC`, the result was inactive.

In the case of `CCCCn1c(N)nc2ccccc21`, the outcome was inactive.

Consider `CCCn1c(N)nc2ccccc21`, for which the outcome was inactive.

`COc1ccc2c(c1)nc(N)n2Cc1ccccc1`: the call was inactive.

In the case of `CSc1nc2ccccc2n1Cc1cccc(F)c1`, the call was inactive.

As for `CCOc1cc(S(=O)(=O)N2CCN(CC)CC2)ccc1Cl`, the outcome was inactive.

With `CC(C)Cn1cnc2sc3c(c2c1=N)CCCC3`, the outcome was inactive.

As to `CCn1c(C)cc(=S)c2ccccc21`, the molecule was classed as inactive.

In the case of `CC(C)(C)C1CCC2(CC1)Nc1cccc3cccc(c13)N2`, the molecule was classed as inactive.

Turning to `Cc1ccc(C(=O)CSc2ncnc3sc4c(c23)CCCC4)cc1`, the outcome was inactive.

Turning to `c1ccc(Cn2nnc3c(NCc4ccc5c(c4)OCO5)nc(C4CC4)nc32)cc1`, the result was inactive.

Consider `CCC(CC)C(=O)N1c2ccc(F)cc2CCC1C` (configuration not stated), for which the call was inactive.

Take `Cc1nc(N2CCN(Cc3ccccc3)CC2)nc2c1C(=O)CC(C)C2` (configuration not stated): the result was inactive.

Regarding `Cc1cc(/C=N/NC(N)=S)c(C)n1-c1ccc(Cl)c(Cl)c1`, the result was inactive.

`Cn1cccc1CC(=O)N/N=C/C(Cl)=C/c1ccccc1`: the outcome was inactive.

As to `c1ccc2c(c1)Sc1ccccc1N2CC1CN2CCC1CC2` (configuration not stated), the result was inactive.

Regarding `CSc1ccc2c(c1)C(N1CCN(C)CC1)Cc1ccccc1S2` (configuration not stated), the call was inactive.

For `O=C(CSc1nc2ccccc2o1)Nc1ccc(N2CCOCC2)cc1`, the molecule was classed as inactive.

For `O=C1CC(c2ccccc2)n2nc(NC(=O)c3ccccc3)nc2N1` (configuration not stated), the molecule was called inactive.

Regarding `CCN(c1ccc(OCC(=O)OCC(=O)Nc2ccc(F)c(F)c2F)cc1)S(=O)(=O)c1ccccc1`, the molecule was called inactive.

As for `O=C(Cc1n[nH]c(=O)c2ccccc12)OCC(=O)c1ccc2c(c1)OCCO2`, the call was inactive.

Turning to `CC1CCN(C(c2cc3cc4c(cc3[nH]c2=O)OCO4)c2nnnn2CC2CCCO2)CC1` (configuration not stated), the call was inactive.

`COc1ccc(N(CC(=O)Nc2ccccc2SC)S(C)(=O)=O)cc1OC`: the outcome was inactive.

`Nc1cc(N)nc(SCc2cc(=O)oc3cc4c(cc23)CCC4)n1`: the outcome was inactive.

On to `Nc1nnc(Sc2ccc(Cl)cc2[N+](=O)[O-])s1`, for which the result was inactive.

In the case of `CCN(CC)S(=O)(=O)c1ccc2[nH]cc(C(=O)NCCc3ccccc3)c(=O)c2c1`, the result was inactive.

For `O=C(CSc1nccc(=O)[nH]1)N1c2ccccc2CCc2ccccc21`, the call was inactive.

Take `O=C(CSc1nc(Nc2ccccc2)nc(N2CCOCC2)n1)Nc1ccc([N+](=O)[O-])cc1`: the molecule was classed as inactive.

In the case of `Cc1cc(=O)oc(C)c1C(=O)NCc1cccnc1`, the call was inactive.

On to `COc1ccc(Cl)cc1Nc1nc(-c2sc(NC(=O)c3ccco3)nc2C)cs1`, for which the molecule was called inactive.

With `O=C(NNc1nc(-c2ccccc2)cs1)c1ccco1`, the molecule was called inactive.

As for `Cc1cc(C)cc(OC(=O)CS(=O)c2ccc(C(F)(F)F)cc2[N+](=O)[O-])c1` (configuration not stated), the molecule was classed as inactive.

As to `c1ccc2c(c1)[nH]c1c(N3CCCC3)ncnc12`, the outcome was inactive.

For the molecule `O=C(CCCNS(=O)(=O)c1ccccc1)NCc1ccco1`, the molecule was called inactive.

`O=Cc1cccn1Cc1ccccc1[N+](=O)[O-]`: the call was inactive.

For the molecule `CCN1CCN(c2oc(COc3ccc(Cl)cc3)nc2C#N)CC1`, the outcome was inactive.

With `CCOC(=O)c1cnc2ccc(OCC)cc2c1N1CCN(c2ccccc2)CC1`, the result was inactive.

As to `COc1ccc2cc(C#N)c(NC(C)C)nc2c1`, the outcome was inactive.

For the molecule `COc1cc(C2NC(=O)NC(c3ccccc3)=C2C(C)=O)ccc1OCC(=O)O` (configuration not stated), the molecule was classed as inactive.

`CC1CCCC(C)N1/N=C/c1c[nH]c2ccc(Br)cc12` (configuration not stated): the molecule was called inactive.

`COc1cccc(N=Cc2c[nH][nH]c2=O)c1`: the molecule was classed as inactive.

Take `O=C(OCc1ccccc1)Oc1cncc(C(=O)O)c1`: the outcome was inactive.

For `COC(=O)c1ccc(C(=O)OC)c(NC(=O)COc2ccccc2OC)c1`, the result was inactive.

As for `CC(=O)Nc1nc2nc(-c3ccccc3)cc(-c3ccccc3)n2n1`, the molecule was classed as inactive.

On to `CCOC(=O)C(/C=C(\C#N)C(=O)OCC)=C(/N)N1CCN(c2c(C)cccc2C)CC1`, for which the outcome was inactive.

For the molecule `O=C(CCN1CCc2ccccc2C(c2ccccc2)C1)c1ccc2c(c1)OCCO2` (configuration not stated), the molecule was classed as inactive.

In the case of `CCCC(=O)c1c[nH]c(C(=O)NCCCN2CCOCC2)c1`, the molecule was called inactive.

On to `O=C(c1ccc(CSc2nc3ccncc3[nH]2)cc1)N1CCN(c2cccc(Cl)c2)CC1`, for which the molecule was called inactive.

Consider `O=S(=O)(c1ccc(F)c2ccccc12)N1CCCCC1`, for which the call was inactive.

Regarding `COc1ccc(-c2[nH]ncc2/C=C(\C#N)C(=O)NC2CC2)cc1`, the result was inactive.

As for `COC(=O)C1=C(C)N(C)C(=O)/C1=C\c1ccco1`, the molecule was called inactive.

As for `COC(=O)c1ccc(NC(=S)NCCc2cccc(C)c2)cc1`, the molecule was called inactive.

On to `COc1ccc(S(=O)(=O)n2nc(OC(=O)c3ccccc3Br)cc2N)cc1`, for which the molecule was classed as inactive.

In the case of `CN(C(=O)C1CCOC1)c1nnc(-c2ccccn2)s1` (configuration not stated), the molecule was classed as inactive.

Regarding `O=C1NC(c2ccc3c(c2)OCO3)Oc2ccccc21` (configuration not stated), the molecule was classed as inactive.

On to `CCn1nnc(-c2ccccc2NS(=O)(=O)c2ccc(S(=O)(=O)N3CCCCCC3)cc2)n1`, for which the molecule was classed as inactive.

Consider `CC(C)CCNC(=S)Nc1ccc([N+](=O)[O-])cc1`, for which the molecule was called inactive.

On to `Cc1cc(C(=O)N/N=C/c2ccc[nH]2)no1`, for which the molecule was classed as inactive.

Regarding `O=C(NC1CCN(C(=O)N2c3ccccc3Sc3ccccc32)CC1)c1ccco1`, the molecule was classed as inactive.

Turning to `Cc1cc(CNC(=O)Nc2ccc3c(c2)OCO3)nn1C`, the molecule was classed as inactive.

On to `O=C(COc1ccc2ccccc2c1)N1CCN(CC2CC3C=CC2C3)CC1` (configuration not stated), for which the molecule was called inactive.

Consider `COCC(=O)N(Cc1ccco1)c1nnc(C2CCOC2)s1` (configuration not stated), for which the outcome was inactive.

With `CCCc1nn(C)c2c1C(c1cccnc1)C(C#N)=C(N)O2` (configuration not stated), the outcome was inactive.

Turning to `CCOC(=O)C1(S(=O)(=O)c2ccccc2)CCN(Cc2ccc(Cl)cc2)CC1`, the molecule was called inactive.

Consider `O=C(CN1C(=O)c2ccccc2C1=O)N1CCN(c2ccccn2)CC1`, for which the molecule was called inactive.

`Cc1ccc(/C=C/c2nnc(-c3ccc(C)cc3)o2)cc1`: the result was inactive.

Consider `COc1ccc2ccccc2c1/C=N/NC(=O)c1sc(N)c(C#N)c1C`, for which the outcome was inactive.

With `CC(=O)n1cc(/C=N/NC(=O)c2sc(C)nc2C)c2ccccc21`, the molecule was classed as inactive.

With `COc1ccc(C2CC(c3ccccc3)=NN2c2ccc(/C=N/NC(=O)c3ccncc3)cc2)cc1` (configuration not stated), the molecule was called inactive.

Consider `COc1ccc(OCCn2cc(/C=N/NC(=O)c3ccncc3)c3ccccc32)cc1`, for which the outcome was inactive.

Consider `COc1ccc2c(c1)CC1(CN2C)C(=O)NC(=O)N(c2ccc(F)cc2)C1=O` (configuration not stated), for which the molecule was classed as inactive.

Turning to `O=C1Nc2ccc(F)cc2C12SCCS2`, the molecule was called inactive.

For the molecule `Cc1cc2ncn(CC(O)COc3cccc(C(=O)O)c3)c2cc1C` (configuration not stated), the molecule was classed as inactive.

Regarding `COc1cc([N+](=O)[O-])ccc1NC(=O)CN(C)C`, the result was inactive.

`COc1cc([N+](=O)[O-])cc(/C=N/NC(=O)c2cccnc2)c1O`: the result was inactive.

As for `C#CC(C)(CC)NC(=O)c1cc(OC)c(OC)c(OC)c1` (configuration not stated), the result was inactive.

With `CC(C)(C)c1cc2cccnc2n1Cc1cccc(Cl)c1`, the molecule was called inactive.

On to `COc1ccc(Cl)cc1C(=O)Nc1ccc(NC(=O)c2ccco2)cc1`, for which the call was inactive.

`O=C(O)CCc1nn2c3ccccc3n(CC(=O)c3ccccc3)c2nc1=O`: the result was inactive.

Consider `Nc1ncncc1-c1ccc(Cl)cc1`, for which the outcome was inactive.

Turning to `Nc1c(-c2ccccc2)cnn1-c1cccc([N+](=O)[O-])c1`, the call was inactive.

On to `CCOC(=O)C1CCCN(C(=O)Cc2ccc(Cl)cc2)C1` (configuration not stated), for which the molecule was classed as inactive.

`CC1=CC(C)C2(CO)COC(c3ccccc3O)C1C2C` (configuration not stated): the outcome was inactive.

As for `CNc1nc(-c2ccccn2)nnc1-c1ccccc1`, the call was inactive.

Regarding `Nc1nc(Nc2ccc(Cl)cc2)n[nH]1`, the result was inactive.

Turning to `Cc1ccc2c(CN3CCC(C)CC3)cc(=O)oc2c1`, the call was inactive.

On to `Cc1[nH]c2ccccc2c1C1=NNC(=Nc2ccc(F)cc2)SC1`, for which the result was inactive.

As for `CCN1/C(=C/C(C)=C/c2sc3ccccc3[n+]2CC)Sc2ccccc21`, the call was inactive.

On to `COc1ccc(C(=O)COc2nc(C)cc(C)c2C#N)cc1`, for which the molecule was classed as inactive.

As for `Cc1cc(-c2csc(NC(=O)c3ccc(S(=O)(=O)N(C)C)cc3)n2)c(C)n1-c1ccccc1`, the outcome was inactive.

For the molecule `CC1(C)CC(=O)c2c(nc3ccccc3c2N)C1`, the call was inactive.

On to `Cc1nn(-c2ccc(Cl)cc2)c2[nH]c(=O)c(CNCc3ccc4c(c3)OCO4)cc12`, for which the molecule was called inactive.

With `CC(O)c1ccc(OCCN(C)c2ccccn2)cc1` (configuration not stated), the result was inactive.

Take `Cc1cc(C)n(-c2ccc(C(=O)Nc3nc4ccccc4s3)cc2)n1`: the molecule was called inactive.

`CC(=O)c1c(N2CCN(C(=O)C3CCCO3)CC2)nc(=S)n(-c2ccccc2)c1C` (configuration not stated): the call was inactive.

On to `O=S(=O)(Cc1ccccc1Cl)N1CCN(Cc2ccc3c(c2)OCO3)CC1`, for which the result was inactive.

As to `Cc1ccc(-n2c(C)cc(C3=NNC(=NC4CC4)SC3)c2C)cc1C`, the molecule was called inactive.

As to `Cc1nc2ccccc2c(=O)n1/N=C/c1ccc(N(C)C)cc1`, the outcome was inactive.

Turning to `c1ccc(Cc2nnc(-c3ccccc3)o2)cc1`, the outcome was inactive.

Take `NCCCCCc1nnc(SCc2ccc(Cl)c(Cl)c2)o1`: the result was inactive.

Consider `O=C(c1ccc(-c2ccccc2)cc1)c1ccccc1C(=O)N1CCOCC1`, for which the call was inactive.

Consider `COc1ccc(N2CCN(C(=O)C3CCCO3)CC2)cc1` (configuration not stated), for which the call was inactive.

With `O=C(c1ccc(Cl)cc1Cl)C1(n2cncn2)Oc2ccccc2C1O` (configuration not stated), the outcome was inactive.

As to `Cc1cccc(-n2ncc3c(NCc4ccc5c(c4)OCO5)ncnc32)c1`, the call was inactive.

For `O=C1C2C3c4ccccc4C(c4ccccc43)C2C(=O)N1c1cccc2cccnc12` (configuration not stated), the outcome was inactive.

`Brc1ccc2cccnc2c1`: the call was inactive.

For the molecule `Cc1ccc(C=Nc2ccccc2C(N)=O)cc1`, the molecule was classed as inactive.

`CCOc1c(Br)cc(CNCc2cccs2)cc1OC`: the outcome was inactive.

Regarding `Clc1ccc(Cn2ncc3c(NCc4ccco4)ncnc32)c(Cl)c1`, the call was inactive.

On to `Cc1ccc(NC(=O)CCCSc2nc3ccccc3[nH]2)cc1`, for which the outcome was inactive.

For the molecule `O=C(Nc1cccnc1)c1cc(F)cc(F)c1`, the outcome was inactive.

With `Cc1cc(C)c2nc(NNC(=O)c3ccc(S(=O)(=O)N4CCCCC4)cc3)sc2c1`, the molecule was called inactive.

In the case of `COC(=O)c1sccc1NC(=O)C1C2C=CC(O2)C1C(=O)O` (configuration not stated), the call was inactive.

As to `Nc1ccc(C(=O)OCc2nc3ccccc3[nH]2)cc1`, the result was inactive.

On to `CCOc1ccc(CCNC(=O)c2cc3sc(Cl)cc3n2C)cc1OCC`, for which the molecule was classed as inactive.

Take `CCN1CCN(C(=O)c2ccc(COc3ccc(Cl)cc3)o2)CC1`: the molecule was classed as inactive.

Regarding `CCOc1ccc(/C=N/O)cc1`, the call was inactive.

These data come from PubChem BioAssay AID1981 (Southern Research Specialized Biocontainment Screening …, 2009).
